39 compounds from PubChem BioAssay (EPA / NIEHS) can be followed below.

Where “and” joins values, the source holds several entries; their conditions need not be identical. Equal values may be shown once. Some structures have more than one record in an assay (separate samples or runs), and their calls can disagree. Calls of active or inactive are those of the source. How the source made its calls: active means hit-call score of the fitted dose curve at least 0.9, where 1 is the maximum; inactive means score below 0.9.

Read-out in the assay: Plasminogen activator inhibitor-1 (PAI1), SERPINE1 (gene 5054)
As to the kind of experiment: BSK_BE3C_PAI1: BioMAP Diversity Plus: BE3C Assay for Plasminogen activator inhibitor-1 (PAI1) Biomarker Activity (AID 2283037). To be noted: primary human bronchial epithelial cells; actives raise or lower the signal. On the procedure: BSK_BE3C is a cell-based, multiplexed-readout assay that uses bronchial epithelial cell, a human lung primary cell, with measurements taken at 24 hours after chemical dosing in a 96-well plate.BSK_BE3C_PAI1 is an assay component measured in the BSK_BE3C assay. It measures PAI-1 antibody related to regulation of gene expression using ELISA technology.Data from the assay component BSK_BE3C_PAI1 was analyzed into 1 assay endpoint. This assay endpoint, BSK_BE3C_PAI1, was analyzed with bidirectional fitting relative to DMSO as the negative control and baseline of activity. Using a type of binding reporter, gain or loss-of-signal activity can be used to understand changes in the signaling as they relate to the gene SERPINE1. Furthermore, this assay endpoint can be referred to as a primary readout, because this assay has produced multiple assay endpoints where this one serves a signaling function. To generalize the intended target to other relatable targets, this assay endpoint is annotated to the cytokine intended target family, where the subfamily is plasmogen activator inhibitor.
The levels of cell surface (or secreted, indicated by the prefix "s") biomarker endpoints were measured by ELISA. Overt cytotoxicity to cells in confluent adherent cultures (all systems other than the BT system) was assessed by measuring total protein levels using sulforhodamine B (SRB) staining in parallel cultures at the time of biomarker measurements, indicated as SRB endpoints. For proliferation assays for adherent cell types, individual cell types are cultured at sub-confluence and relative cell numbers quantified by SRB staining at time points optimized for each system (48 h: 3C and CASM3C systems; 72 h: BT and HDF3CGF systems; 96 h: SAg system). SRB was performed by staining cells with 0.1% SRB after fixation with 10% TCA and reading wells at 560 nm.Viability and proliferation of PBMC (T cells) was quantified by Alamar Blue reduction for the SAg and BT systems. For PBMC viability (referred to as PBMC Cytotoxicity within the assay endpoint names), cells were plated (75,000/well in a 96-well plate) and then chemical samples added for 1 h before addition of activators, SEB and TSST-1 (20 ng/mL final concentration each). Cells were incubated for 90 h. Then, Alamar Blue (20 uL/well) (Invitrogen, Cat DAL1100) was added for 6 h, and the plates were read with a fluorescence microplate reader at 546/580 nm (excitation/emission). For PBMC proliferation, cells were plated and activated as above but incubated for only 16 h prior to addition of Alamar Blue. Plates were read after 6 h.
For `C=C(C)C(=O)OCC(F)(F)C(F)(F)C(F)(F)C(F)F`, the outcome was inactive.

With `NCC(F)(F)C(F)(F)C(F)(F)C(F)(F)C(F)(F)C(F)(F)C(F)(F)C(F)(F)F`, the result was inactive.

On to `CCN(CC)c1ccc(C=O)cc1`, for which the result was inactive. As for `C=CC(=O)OCC(F)(F)C(F)(F)C(F)(F)C(F)(F)C(F)(F)C(F)(F)C(F)(F)C(F)F`, the outcome was inactive. As for `OC(O)C(F)(F)C(F)(F)F`, the result was inactive.

Turning to `FC(F)(F)C(F)(F)C(F)(F)CC1CO1` (stereo not given), the result was inactive. With `O=C(O)C(F)(F)OC(F)(F)C(F)(F)OC(F)(F)C(F)(F)OC(F)(F)F`, the result was inactive. `C=CC(=O)OCCC(F)(F)C(F)(F)C(F)(F)C(F)(F)F`: the result was inactive.

Consider `Nc1cc([N+](=O)[O-])cc(Cl)c1O`, for which the outcome was inactive. Take `CCOC(C=C(C)CCC=C(C)C)OCC`: the result was inactive. Same read-out and setting: next, `CCN(CC)c1ccc(C=O)c(O)c1`: “inactive”. As for `CNS(=O)(=O)C(F)(F)C(F)(F)C(F)(F)C(F)(F)C(F)(F)C(F)(F)C(F)(F)C(F)(F)F`, the AC50 – broadly, the concentration giving half of the maximal activity seen – was 2.67 µM (active) and 1.97 µM (active).

For the compound `OCC(O)CC(F)(F)C(F)(F)C(F)(F)C(F)(F)F` (stereo not given), the result was inactive.

With `Cc1cc(C)c(O)c(C(C)(C)C)c1`, the AC50 was 27.9 µM (active).

With `O=C(Cl)C(F)(F)C(F)(F)C(F)(F)C(F)(F)C(F)(F)C(F)(F)C(F)(F)F`, the outcome was inactive. With `O=S(=O)(O)CCC(F)(F)C(F)(F)C(F)(F)C(F)(F)C(F)(F)C(F)(F)C(F)(F)C(F)(F)F`, the AC50 is 8.09 µM (active) and the outcome was inactive. Turning to `CCN(CC)c1ccc(N=Nc2ccccc2)cc1`, the AC50 is 29.3 µM (active). As to `CN(C(=O)C(F)(F)C(F)(F)C(F)(F)F)[Si](C)(C)C`, the outcome was inactive. Still for that read-out and setting: next, `OCC(F)(F)C(F)(F)C(F)(F)C(F)(F)C(F)(F)C(F)(F)CO`: “inactive”; `CC(C)CCCC(C)CCO` (stereo not given): “inactive”.

As to `O=C(c1ccccc1)c1ccc(O)cc1O`, the outcome was inactive. For `O=C(O)C(F)(F)C(F)(F)C(F)(F)OC(F)(F)F`, the result was inactive. Still for that read-out and setting: for `O=C(O)CCC(F)(F)C(F)(F)C(F)(F)C(F)(F)C(F)(F)C(F)(F)C(F)(F)F` the value was “inactive”; for `OCCCCC(F)(F)C(F)(F)C(F)(F)C(F)(F)F`, “inactive”. The same measure, in the same setting: for `Cc1cnccn1` the value was “inactive”.

As to `CO[Si](C)(CCC(F)(F)C(F)(F)C(F)(F)C(F)(F)C(F)(F)C(F)(F)F)OC`, the outcome was inactive.

Consider `Cc1ccc(O)c(-n2nc3ccccc3n2)c1`, for which the outcome was inactive.

Regarding `O=C(O)CCC(F)(F)C(F)(F)C(F)(F)F`, the result was inactive. Same read-out and setting: next, `O=C(O)C(F)(F)C(F)(F)C(F)(F)OC(F)(C(F)(F)F)C(F)(F)F`: “inactive”.

`Cc1cc(O)c(C(C)(C)C)cc1C(C)(C)C`: the AC50 was 5.28 µM (active). In the case of `O=S(=O)(O)CCC(F)(F)C(F)(F)C(F)(F)C(F)(F)F`, the result was inactive. With `NC(=O)C(F)(F)C(F)(F)C(F)(F)C(F)(F)C(N)=O`, the outcome was inactive. With `O=C(F)C1(F)C(F)(F)C(F)(F)C(F)(F)C(F)(F)C1(F)F`, the result was inactive. Turning to `CCN=C1C=CC(=C(c2ccc(N(CC)CC)cc2)c2ccc(N(CC)CC)cc2)c2ccccc21`, the AC50 is 716 nM (active) and 210 nM (active). In the case of `O=S(=O)(OCC(F)(F)F)C(F)(F)C(F)(F)C(F)(F)C(F)(F)F`, the result was inactive. Same read-out and setting: next, `CC(C)(C)c1cc(CCC(=O)NCCCCCCNC(=O)CCc2cc(C(C)(C)C)c(O)c(C(C)(C)C)c2)cc(C(C)(C)C)c1O`: “inactive”. As to `OCCCC(F)(F)C(F)(F)C(F)(F)C(F)(F)C(F)(F)C(F)(F)C(F)(F)C(F)(F)F`, the AC50 was 37.8 µM (active) and 30.3 µM (active). Consider `O=C(O)C(F)(F)C(F)(F)C(F)(F)C(=O)O`, for which the outcome was inactive. Turning to `O=C=NCc1cccc(CN=C=O)c1`, the outcome was inactive.
